Results: PubChem BioAssay

Assay: probe aInhba binding on compound microarray – biochemical, small-molecule microarray, 635/667 nm fluorescence, primary screen (AID 1148);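 also: score merges 667nm spot fluorescence with signal-to-noise for antibody binding to printed compounds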
Details: higher = more signal

Question: With `NCCCCCNC(=O)[C@@H]1C[C@@H]2C(=O)N3CCC[C@H]3C(=O)N2[C@@H]1c1cccc(OCCO)c1` as the compound, how does the composite z-score read?
Answer: The composite z-score was 1.15.

Question: For `C=CC[C@]1(C(=O)NCc2ccccc2)N=C(c2ccc(OCCCO)cc2)O[C@H]1c1ccccc1`, which composite z-score is on record?
Answer: Its composite z-score is -0.003.

Question: For `COCCOC(=O)N1C(=O)[C@@]2(c3cc(C#CCNC(N)=O)ccc31)[C@H](c1ccc(O)cc1)N1[C@H](c3ccccc3)[C@H](c3ccccc3)OC(=O)[C@H]1[C@@H]2C(=O)N1CCCCCCC1`, which composite z-score is on record?
Answer: Its composite z-score is -0.186.

Question: For `O=C1[C@H]2[C@H]3[C@H](O)[C@H](O)CC(=NO[C@@H]4O[C@H](CO)[C@@H](O)[C@H](O)[C@H]4O)[C@@H]3CC[C@H]2C(=O)N1Cc1ccc2c(c1)OCO2`, which composite z-score is on record?
Answer: Its composite z-score is -0.0506.

Question: Which composite z-score does the source give for `O=C1[C@H]2[C@H]3[C@H](O)[C@H](O)CC(=NOCc4ccccc4)[C@@H]3CC[C@H]2C(=O)N1C1CCCCC1` here?
Answer: Its composite z-score is -0.533.

Question: With `O=C1[C@H]2[C@H]3[C@H](O)[C@H](O)CC(=NO[C@@H]4O[C@H](CO)[C@@H](O)[C@H](O)[C@H]4O)[C@H]3CC[C@H]2C(=O)N1Cc1ccc2c(c1)OCO2` as the compound, how does the composite z-score read?
Answer: Its composite z-score is -0.0719.

Question: Which composite z-score does the source give for `O=C(NN=C1C[C@@H](O)[C@@H](O)[C@@H]2[C@@H]3C(=O)N(c4cccc(Oc5ccccc5)c4)C(=O)[C@@H]3CC[C@H]12)OCc1ccccc1` here?
Answer: The composite z-score was -0.128.

Question: With `CC(C)CON=C1C[C@@H](O)[C@@H](O)[C@@H]2[C@@H]3C(=O)N([C@@H](C)c4ccccc4)C(=O)[C@@H]3CC[C@H]12` as the compound, how does the composite z-score read?
Answer: Its composite z-score is 0.168.

Question: With `CC(=O)O[C@H]1C2=C(C(=O)[C@@H]3O[C@@H]31)[C@H]1C(C)O[C@@H]2[C@@]23C(=O)[C@@H]4O[C@@H]4[C@@H](O)C2=CO[C@H](C)[C@@H]13` (some centres undefined) as the compound, how does the composite z-score read?
Answer: Its composite z-score is -0.214.
